Test results from PubChem BioAssay AID1362 (SRMLSC, 2008).
The whole screen tested about 190,000 compounds, of which about 4,000 (2.1%) were called active. Rule as the data show it: active = inhibition above about 58%; inactive = the rest, inconclusive results apart; tested in S. cerevisiae. This excerpt belongs to a sample that is enriched for actives.

Experiment: growth inhibition of WT strain, primary screen, mitochondrial fusion inhibitor project, WT and mutant strains, chemical genetic (AID 1362)
Conditions: mitochondrial fusion phenotypic screen, at 10 µM
[1] = WT strain, growth inhibition, stronger effect = higher value

SMILES	inhibition [1]	inhibition (mutant strain inhibition) [%]
COP(=O)(OC)C(NC(=O)c1ccc(C)cc1)C(Cl)(Cl)Cl (stereo not given)	3.22% (inactive)	7.65
O=C(OCCN1CCOCC1)C1(c2ccccc2)CCCC1	8.37% (inactive)	10.3
O=C(CN1CCCCC1)Nc1ccc(Br)cc1C(=O)c1ccccc1Cl	74.3% (active)	9.62
CC1=CC(=Cc2sc3ccccc3[n+]2C)C=C(C)O1	65.7% (active)	63.1
CCCOC(=O)C1C2c3ccccc3C(c3ccccc32)C1C(=O)O (stereo not given)	-5.35% (inactive)	-6.76
O=C(COC(=O)c1ccccc1)Nc1ccc(Cl)cc1C(=O)c1ccccc1	16.3% (inactive)	10.6
CN1CCN(C(=S)SCC(=O)Nc2ccc(Cl)cc2C(=O)c2ccccc2)CC1	7.01% (inactive)	6.59
CCOC(=O)C1(CCc2ccccc2)CCN(Cc2ccco2)CC1	12.8% (inactive)	4.98
Cc1cc(C=C2C(=O)NC(=O)NC2=O)c(C)n1-c1ccncc1	-0.16% (inactive)	-6.83
O=C(CCN1CCCCC1)NCC(=O)Nc1ccc(Br)cc1C(=O)c1ccccc1	7.53% (inactive)	1.33
CC(c1ccccc1)(c1ccccc1)c1ccncc1	26.6% (inactive)	19.3
COP(=O)(NS(=O)(=O)c1ccccc1)OC	-9.16% (inactive)	-1.53
O=C(Cn1c(=O)n(CC2CS2)c2ccccc21)N1CCCCC1 (stereo not given)	0.43% (inactive)	-0.1
CC(C(=O)Nc1ccc(Cl)cc1Cl)N1CC=C(c2ccccc2)CC1 (stereo not given)	70.9% (active)	1.22
COc1ccccc1N=Nc1c(O)[nH]c(=S)[nH]c1=O	4.7% (inactive)	1.05
